# Bioassay records from PubChem BioAssay.
# mHTT-CaM PPI inh – mHTT-calmodulin interaction abrogation; P42858; AlphaScreen His-mHTT/GST-CaM binding, luminescence; inhibition, % at 15 µM; 3.6% of 190,000 active; AID 1671202;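 note: 0% = both proteins with DMSO and 100% = one protein alone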
# Pf apPOL block – Pf-apPOL DNA polymerase inhibition; inhibition, % at 10 µM; 0.25% of 210,000 active; Recombinant Pf-apPOL, molecular beacon fluorescence, 1.5 h
# Starred values were filed as active, the others as inactive; · = no result shown; ! = a repeat was not active. Hits are enriched below; roughly 3.6% of the tested compounds scored in any of these assays. Cut-off read from the data, not from the text of the source: active = inhibition above about 50%; inactive = the rest.
SMILES,mHTT-CaM PPI inh,Pf apPOL block
C=CCc1cccc(C(=O)O)c1O,·,-2
O=C(O)C1C2CCC(C2)C1C(=O)Nc1ccc(F)c(Cl)c1 (configuration not stated),-5,1
O=[N+]([O-])c1cc2cccnc2c2ncccc12,100*,·
O=C(COc1ccc(Cl)cc1)N1CCC(N2CCc3ccccc32)CC1,86*,-4
CN(C)c1cc(C(N)=O)c2ccccc2n1,0,1
C[C@@]12CCC=C[C@H]1[C@H](c1cccc([N+](=O)[O-])c1)N(Cc1ccccc1)C2=O,10,-4
CN(C)c1ccc(CNc2ccc3c(c2)ncn3C)cc1,20,-4
CCc1c(C)sc(NC(=O)c2sc3cc(C)ccc3c2Cl)c1C(N)=O,-4,-4
COc1ccc(/C=C(\NC(=O)c2ccccc2)C(=O)N2CC3(C)CC2CC(C)(C)C3)cc1 (configuration not stated),3,-7
Nc1ccc2nc(-c3ccc(N)c(Cl)c3)[nH]c2c1,66*,14
O=S(=O)(c1cccs1)n1cnc2ccccc21,-2,-13
Cc1ccc(Nc2nc(-c3ccc(O)c(O)c3)cs2)nc1,79*,-4
CCC(=O)Nc1ccc(Br)c2cccnc12,-5,1
CC1c2cccn2CCN1C(=O)Nc1ccc(F)c(Cl)c1 (configuration not stated),5,-2
COc1ccc(OC)c(C2N(c3cc(C)on3)C(=O)C3CCCN32)c1 (configuration not stated),0,-3
N#CC1=C(N)C(C#N)(C#N)C(c2ccccc2)C2CNCC=C12 (configuration not stated),23,-2
CCN(CC)CCCN1C(=O)C(O)=C(C(=O)c2ccc(C)o2)C1c1cccnc1 (configuration not stated),0,-6
O=C(Nc1ccc(Cl)c(Cl)c1)c1ccc(F)c(S(=O)(=O)NCCc2ccccc2)c1,71*,5
COc1ccc(C2=NN(C(=O)CN3CCCCC3)C(c3ccccc3Cl)C2)cc1 (configuration not stated),9,-1
COCCCNC(=O)C1CCN(Cc2cc3ccccc3n2Cc2ccc(C)cc2)CC1,76*,-4
O=C(NC(Nc1ccccc1Cl)C(Cl)(Cl)Cl)c1cc([N+](=O)[O-])cc([N+](=O)[O-])c1 (configuration not stated),61*,-5
Cc1cccc(CNC(=O)c2nn(C)c3c2CN(C(=O)c2c(F)cccc2F)CC3)c1,-8,-7
CC1=Nc2ccccc2C1=Cc1c(O)n(-c2ccc(Cl)cc2)c(=O)[nH]c1=O,15,-2
Oc1ccccc1C=Nc1ccc(Cl)c(Cl)c1,-5,-5
Cc1nc2ccc(NC(=O)N3CCN(c4ccccc4)CC3)cc2nc1C,14,0
SMILES,mHTT-CaM PPI inh,Pf apPOL block
CCCCCCSC1=C(C#N)C2(CCC(C)CC2)C(C#N)C(=O)N1 (configuration not stated),-6,5
CC1(C)CC(=O)C2=C(C1)N=C1c3ccccc3C(=O)C1C2c1cccc([N+](=O)[O-])c1 (configuration not stated),51*!,-2
COc1ccc(C)cc1NC(=O)Cc1cn(C)c2ccccc12,25,-5
Cc1ccc(S(=O)(=O)N2CCC(n3c(-c4ccco4)nc4cccnc43)C2)cc1Cl (configuration not stated),14,-6
N=c1oc2ccc(Cl)cc2cc1C(=O)Nc1cccc(C(F)(F)F)c1,4,2
CCC(C)NC(=O)C1(c2ccc(NS(=O)(=O)CC)cc2)CCCCC1 (configuration not stated),1,3
COc1ccc(OCCNc2ccc(C(F)(F)F)cc2[N+](=O)[O-])cc1,26,-2
O=C1NC(c2ccc(O)cc2)Nc2sc3c(c21)CCCC3 (configuration not stated),57*,-1
CCC(=O)N1CCN(c2nc(C)nc(C)c2Cc2ccc(Cl)cc2Cl)CC1,52*,4
C[C@H]1C(c2ccccc2)=NN(c2ccccc2)[C@@H]1CO,15,-5
Cc1nnc2n(C3CCCCC3)c(=O)c3c4c(sc3n12)CCC4,-2,-4
O=C1Nc2ccccc2C12CCN(S(=O)(=O)c1cccc(Cl)c1)C2 (configuration not stated),77*,-1
O=[N+]([O-])c1cccc2c1NC(c1ccc(F)cc1)C1CC=CC21 (configuration not stated),83*,0
COc1ccc(N2CCN(C(=O)c3ccc4c(c3)N(C)C(=O)C3CCCCN43)CC2)cc1 (configuration not stated),7,-1
O=C1Nc2ccccc2C12Oc1ccccc1C1CC(c3ccc(Cl)cc3)=NN12 (configuration not stated),100*,-4
Cc1cccc(N2CCN(C(=O)CC(C)C)C(C)C2=O)c1C (configuration not stated),-3,-4
Fc1ccccc1CSc1nnnn1-c1ccccc1F,-59,-6
CC(=O)NC(=O)CCSc1ccccc1C(=O)NC(C)=O,·,4
CCCCN(CC)C(=O)c1nn(-c2cc(OC)cc(OC)c2)c(=O)c2ccccc12,1,-1
Cn1c(NC(=O)c2ccc(F)cc2)nc2ccccc21,34,-7
c1ccc(CN2CCc3nc(Nc4ccc5c(c4)OCCO5)ncc3C2)cc1,32,-4
CCc1cccc(N=c2oc3c(OC)cccc3cc2C(=O)Nc2nccs2)c1,4,-4
Cc1nc2ccccc2c2c1CC(C)O2 (configuration not stated),-6,4
Cc1ccc(-c2cc(C(=O)Nc3cccnc3)c3ccccc3n2)o1,32,7
CCc1ccccc1Nc1nc(-c2ccccn2)cs1,99*,-2
SMILES,mHTT-CaM PPI inh,Pf apPOL block
Cc1nc2ccccc2c(C(=O)O)c1C(=O)O,-2,-12
COc1ccc(Cl)cc1CN1CCN(c2ccc(N3C(=O)CCCC3=O)cc2[N+](=O)[O-])CC1,73*,-24
NS(=O)(=O)c1ccc(C(=O)Nc2ccc(Nc3ccc(-n4cccn4)nn3)cc2)cc1,95*,-8
C=CCNc1nc(-c2c(C)nc3ccccn23)cs1,9,14
CC(=O)Nc1ccc(Nc2ncc([N+](=O)[O-])cc2[N+](=O)[O-])cc1,8,7
CC1=NN(c2cccc(Cl)c2)C(=O)/C1=C/c1ccc(Cl)c([N+](=O)[O-])c1,76*,3
Oc1c(CN2CCCCC2)cc(CN2CCCCC2)nc1-c1ccccc1,7,1
COc1cccc(CNS(=O)(=O)c2ccc3[nH]c4c(c3c2)CCCCC4)c1,73*,-7
O=C1N(Cc2cc(=O)n3ccccc3n2)c2ccccc2C12OCCCO2,52*,-8
Cc1nc2c(C(=O)NCCc3ccccc3Cl)c[nH]n2c(=O)c1Cl,57*,-15
Cc1ccc2oc(-c3cccc(NC(=O)c4ccccc4)c3)nc2c1,-2,-13
CCC(CC)C(=O)Nc1c2cnn(-c3ccccc3)c2nc(=O)n1-c1ccccc1,0,-4
CCCCOc1cccc(NC(=O)c2ccc([N+](=O)[O-])cc2Cl)c1,-5,9
O=C(Nc1c2c(nn1-c1ccc(Oc3ccccc3)cc1)CSC2)c1ccco1,96*,-9
O=C1CC(Nc2ccccc2)C(=O)N1c1cccc(Cl)c1 (configuration not stated),-5,4
CCCOc1ccc(S(=O)(=O)N2CCN(c3ccc(F)cc3)CC2)cc1,-10,-5
N#CC1=C(N)OC2=C(CC/C2=C\c2cccc(F)c2)C1c1cccc(F)c1 (configuration not stated),94*,-3
Cc1ccc(/C=C2/N=C(c3c(-c4ccccc4)noc3C)OC2=O)cc1,-2,3
